Inconclusive results are not listed. Entries that show only a call come without a potency. Active and inactive are the calls of the source. Calls come from the whole dose curve; as a rule, active = well fitted cell-killing curve with a large enough effect in the repeat runs; inconclusive = weak or mixed curves, or effect the other way; inactive = flat fitted curve, though single readings scatter.
Experiment: qHTS assay to identify small molecule antagonists of the androgen receptor (AR) signaling pathway using the MDA cell line in the presence of 0.5 nM R1881 - cell viability counter screen (AID 1259242); note: nearly all actives have a fitted effect of over 45% in size
Conditions: MDA-kb2 viability, CellTiter-Fluor protease fluorescence, 16 h; series mostly up to 92.4 µM
Excerpt: U.S. Tox21 Program National Center for Advancing Translational Sciences [NCATS] NIH Chemical Genomics Center [NCGC] U.S. Environmental Protection Agency [EPA] National Institutes of Environmental Health Sciences [NIEHS] National Toxicology Program [NTP] U.S. Food and Drug Administration [FDA] Tox21 Assay Overview: Androgen receptor (AR) is an important member of the nuclear receptor family. Its signaling plays a critical role in AR-dependent prostate cancer and other androgen related diseases. Considerable attention has been given in the past decades to develop methods to study and screen for the environmental chemicals that have the potential to interfere with metabolic homeostasis, reproduction, developmental and behavioral functions. Therefore AR binding assay for screening androgen antagonists can be used to identify potential endocrine disruptors. MDA-kb2 cells (from ATCC, deposited by Wilson et al.) were used to screen for AR inhibitors against Tox21 compound libraries. These cells are human breast carcinoma cells that were stably transfected with a luciferase reporter gene under control of the MMTV promoter that contains response elements for both androgen receptor (AR) and glucocorticoid receptor (GR). The current screening for identification of AR inhibitors against Tox21 libraries used lower concentration of (0.5 nM) R1881 as a stimulator. The cytotoxicity of the Tox21 compound libraries against MDA-kb2 cell line was tested by measuring live-cell protease activity using CellTiter-Fluor assay in the same wells.
Tox21 Assay Protocol Summary: MDA-kb2 cells (cells cultured without CO2) were dispensed at 3,000 cells/well in 4 uL of culture medium into white wall/solid-bottom 1536-well plates (Corning Life Sciences, Corning, NY) using a Multidrop Combi (ThermoFisher Scientific, Waltham, MA) dispenser. After the assay plates were incubated at a 37C and 0% CO2 for 5 hr, 23 nL of compounds dissolved in DMSO, positive controls or DMSO only was transferred to the assay plate by a Pintool station (Kalypsys, San Diego, CA). The transfer of compounds was followed by the addition of 1 uL of 0.5 nM (final concentration) agonist (R1881)/culture medium using a Flying Reagent Dispenser (FRD, Aurora Discovery, San Diego, CA). The plates were incubated at 37C and 0% CO2 for 16 hr. For cytotoxicity assay, 1 uL of CellTiter-Fluor reagent (Promega Corporation, Madison, WI) was added to each well using the FRD and after 30 min incubation at 37C and 0% CO2, The fluorescence intensity was measured using ViewLux plate reader (PerkinElmer, Shelton, CT).

| SMILES | Potency |
| --- | --- |
| O=S(=O)(O)c1ccccc1 | inactive |
| O=C1C(c2[nH]c3ccccc3c2O)=Nc2ccccc21 | inactive |
| C[C@]12CC[C@@H]3c4ccc(O)cc4CC[C@H]3[C@@H]1C[C@@H](O)[C@@H]2O | inactive |
| C=CCc1ccc(OC)c(OC)c1 | inactive |
| CNC(=O)Oc1ccc2c(c1)[C@]1(C)CCN(C)[C@@H]1N2C | inactive |
| COc1ccc(OC)cc1 | inactive |
| c1ccc2c(c1)Cc1ccccc1-2 | inactive |
| CC(C)CC(C)O (stereo not given) | inactive |
| C=Cc1ccc(C)cc1 | inactive |
| CNC(=S)N(C)C | inactive |
| Cc1ccc([N+](=O)[O-])cc1S(=O)(=O)O | inactive |
| NCCN1CCNCC1 | inactive |
| CC1(C)OC[C@@H]2O[C@@]3(C(=O)O)OC(C)(C)O[C@H]3[C@@H]2O1 | inactive |
| N[C@H](Cc1c[nH]c2ccccc12)C(=O)O | inactive |
| O=C(O)c1ccccc1C(=O)O | inactive |
| CCCCCCC=O | inactive |
| CC1(C)S[C@@H]2[C@H](NC(=O)COc3ccccc3)C(=O)N2[C@H]1C(=O)O | inactive |
| CC(C)=CCl | inactive |
| COc1ccc(C)cc1N | inactive |
| CCCCC(C=O)CC (stereo not given) | inactive |

| SMILES | Potency |
| --- | --- |
| CC(=O)OC1CC(C)OC(C)O1 (stereo not given) | inactive |
| CC(O)CC(C)(C)O (stereo not given) | inactive |
| C=CC[N+](C)(C)CC=C | inactive |
| CCCCCCO | inactive |
| CCOC(=O)c1ccc(N)cc1 | inactive |
| C[C@]12CCC(=O)C=C1CC[C@@H]1[C@@H]2[C@@H](O)C[C@@]2(C)[C@H]1CC[C@]2(O)C(=O)CO | inactive |
| N#Cc1ccccc1 | inactive |
| C[Si]1(C)O[Si](C)(C)O[Si](C)(C)O[Si](C)(C)O1 | inactive |
| O=C(O)Cn1c(=O)n(Cc2ccc(Br)cc2F)c(=O)c2ccc(Cl)cc21 | inactive |
| CCCCCCCCCCN | inactive |
| COc1ccc(CCC(C)=O)cc1 | inactive |
| CCCCOC(=O)c1ccc(N)cc1 | inactive |
| O=C(O)c1ccc(S(=O)(=O)N(Cl)Cl)cc1 | inactive |
| COC(=O)c1cccnc1 | inactive |
| CC(C)c1cccc(C(C)C)c1 | inactive |
| Cc1ccc(S(=O)(=O)N=C=O)cc1 | inactive |
| CCNc1cccc(C)c1 | inactive |
| CC(C)CC(=O)CC(C)CC(C)C (stereo not given) | inactive |
| CC(C)OP(=O)(CP(=O)(OC(C)C)OC(C)C)OC(C)C | inactive |
| O=C(OCC1CCC2OC2C1)C1CCC2OC2C1 (stereo not given) | inactive |

Reference: PubChem BioAssay (Tox21)
